Assay outcomes as filed in PubChem BioAssay.
FAS-TE inh: FAS thioesterase (human) inhibition. recombinant FAS-TE, OMFH fluorogenic substrate, fluorescence endpoint. inhibition, % at 15 µM. actives 0.67% (n = 360,000). AID 602261;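 active = compounds whose normalised, plate-corrected inhibition of enzyme fluorescence in the single-dose primary screen is 50% or more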
CRFR2-BP antag: CRF-BP/CRF-R2 complex antagonism; inhibition, % at 11.8 µM; HEK293 CRF-R2/CRF-BP, CRF-induced calcium fluorescence; AID 588475; actives 0.59% (n = 350,000);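 active = inhibition of the ligand-induced calcium signal above about 50% at the single tested concentration, limit read from the data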
NadD block: blocks S. aureus nicotinate mononucleotide adenylyltransferase; purified NadD enzyme, colorimetric absorbance read-out; inhibition, % at 20 µM; actives 0.78% (n = 360,000); AID 602399; in the data active = inhibition above about 26%
Myeloid diff 2: myeloid differentiation induction | ER-HoxA9 myeloid progenitors, lysozyme-GFP differentiation, flow cytometry | calls only at 10 µM | actives 1% (n = 360,000);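 active = normalized GFP-positive differentiation at or above the plate's own cutoff, the solvent-only control mean plus 3 SD; inconclusive = no clear call, values can overlap the other calls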;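 note: cells exposed to compound for four days before flow analysis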
CendR NRP1 mod: modulators of CendR peptide binding to human neuropilin-1. O14786. FAM-RPARPAR peptide binding to NRP-1, fluorescence polarization. inhibition, % at 25 µM. actives 0.85% (n = 360,000). AID 602438;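 active = inhibition or corrected inhibition above about 18%, plus a signal ratio from 0.5 to 1.5, limit read from the data, passing the limit was not always enough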
FAS-TE inh conf: FAS thioesterase (human) inhibition, confirmation; inhibition, % at 15 µM; AID 624325; actives 45% (n = 2,300); shares compounds with FAS-TE inh; recombinant FAS-TE, OMFH fluorogenic substrate, fluorescence;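 active = compounds inhibiting the enzyme by at least 50% at 15 µM in any one of the replicates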
Of the large screens only hits and unclear results are named; the others gave an inactive call (follow-up assays come after a bar, where shown). Shown are actives, neighbours in structure and some others; about 3.6% of the full set was active somewhere.

COCCC(=O)N1CCOCC1c1cc(C(=O)NCc2ccccc2)no1 (stereo not drawn)	none (no result: CRFR2-BP antag)
CC(C)C[C@@]12C(=O)N(c3cccc(Cl)c3)C(=O)N1[C@H](c1ccc(Br)cc1)[C@@H]1C(=O)N(C(C)(C)C)C(=O)[C@@H]12	none
O=C(Nc1ccc(Cl)cc1)c1csc(-c2ccccc2)n1	FAS-TE inh 61 | FAS-TE inh conf 59
COc1ccc(S(=O)(=O)NC(=O)C2(C)CCN2C(=O)CC2CCCC2)cc1 (stereo not drawn)	none (no result: CRFR2-BP antag)
COc1ccccc1NS(=O)(=O)c1ccc(N/N=C/c2ccccc2OCC(=O)O)c([N+](=O)[O-])c1	none
CCN(CC)C(=O)C1=C(C)N(CCCN2CCCC2=O)C(=O)C(CC(=O)NCCN2CCOCC2)C1 (stereo not drawn)	none
O=C(COc1ccccc1Cl)Nc1ccccc1C(=O)N1CCCCC1	none
Cn1c(=O)c2c3c(sc2n2c(SCC(N)=O)nnc12)CC(C(C)(C)C)CC3 (stereo not drawn)	FAS-TE inh 56 | FAS-TE inh conf inactive
NNC(=O)c1nc[nH]c1C(=O)Nc1ccccc1[N+](=O)[O-]	none
C=CCNc1nc(N)c(C(=C(C#N)C#N)c2ccc(Br)cc2)s1	none
CC(C)(C)c1ccc(Cn2cnc(-c3ccc([N+](=O)[O-])cc3)c2)cc1	FAS-TE inh 51 | FAS-TE inh conf inactive
COc1ccc(C2CC(c3ccccc3)=NN2C(=O)COC(=O)c2cccc(S(=O)(=O)N(C)C)c2)cc1 (stereo not drawn)	FAS-TE inh 71.8 | FAS-TE inh conf inactive
O=C(COC(=O)c1cc([N+](=O)[O-])ccc1N1CCOCC1)c1ccc(F)cc1	FAS-TE inh 69 | FAS-TE inh conf 40
O=C(CN1c2ccccc2Sc2ccccc21)NNC(=S)Nc1ccc(Cl)cc1	none
CC[n+]1c(/C=C2\C=C(C)CC(C)(C)C2)sc2ccccc21	none
CC(=O)c1cccc(N2C(=NC(=O)C3CC3)SC3CS(=O)(=O)CC32)c1 (stereo not drawn)	none
COc1cc(C2c3sc(=O)[nH]c3SC3C(=O)N(c4ccc(Br)cc4)C(=O)C32)ccc1O (stereo not drawn)	none
CC(CCc1ccccc1)NC(=O)c1cccc([N+](=O)[O-])c1 (stereo not drawn)	FAS-TE inh 62 | FAS-TE inh conf 70
O=C(C[C@H]1C[C@H](C(=O)N2CCOCC2)[C@@]2(CCC3CCCC3)c3[nH]c4ccc(Cl)cc4c3CCN2C1=O)NCC12CC3CC(CC(C3)C1)C2	FAS-TE inh 82 | FAS-TE inh conf inactive
Cc1ccc(S(=O)(=O)N2C[C@H]3[C@H]4C(=O)N(Cc5ccccc5)C(=O)[C@H]4CC(=O)[C@H]3[C@@H]2c2ccccc2Cl)cc1	FAS-TE inh 85.3 (no result: CRFR2-BP antag) | FAS-TE inh conf inactive
CCCCn1c(N)c(N(CCC(C)C)C(=O)c2ccc3c(c2)OCO3)c(=O)[nH]c1=O	none
CC(=O)Nc1ccc(OCC(O)Cn2cncn2)cc1 (stereo not drawn)	none
c1cn2c(-c3ccoc3)cncc2n1	none (no result: CRFR2-BP antag)
O=C(/C=C/c1cccc([N+](=O)[O-])c1)NCCSCc1ccccc1Cl	FAS-TE inh 75.4 | FAS-TE inh conf inactive
Cc1ccc(NC2(c3nnnn3-c3c(C)cccc3C)CCCCC2)cc1	FAS-TE inh 53.6 | FAS-TE inh conf inactive
Cc1ccccc1Cn1cc(S(=O)(=O)c2ccc(C(C)C)cc2)c(=O)c2cc3c(cc21)OCO3	FAS-TE inh 62 | FAS-TE inh conf inactive
CCCc1nnc(SCc2ccc(C(=O)OC)o2)n1N	none
Cc1ccc(Cl)cc1N1CCN(S(=O)(=O)c2ccc3c(c2)oc(=O)n3C)CC1	FAS-TE inh 52.0 | FAS-TE inh conf inactive
Cc1cc(C)c([N+](=O)[O-])cc1NCC(=O)N1CCN(c2ccccc2)CC1	FAS-TE inh 78, Myeloid diff 2 active | FAS-TE inh conf 66
COc1cccc(NC(C)C(=O)Nc2cc([N+](=O)[O-])ccc2Cl)c1 (stereo not drawn)	FAS-TE inh 55.7 | FAS-TE inh conf 58.3
O=C(COC(=O)c1cc([N+](=O)[O-])ccc1NCCO)NCc1cccs1	FAS-TE inh 73 | FAS-TE inh conf 78
O=C(Cn1cc([N+](=O)[O-])ccc1=O)NCc1ccc(Cl)cc1Cl	FAS-TE inh 56 | FAS-TE inh conf 55
COc1ccc([N+](=O)[O-])cc1NC(=O)C(C)OC(=O)CC1CCCC1 (stereo not drawn)	FAS-TE inh 79.0 | FAS-TE inh conf 60.6
Cc1cc(C)c(Cn2cnc(-c3ccc([N+](=O)[O-])cc3)c2)c(C)c1	FAS-TE inh 54 | FAS-TE inh conf 53
O=C(COC(=O)c1cc([N+](=O)[O-])ccc1NCCO)c1ccccc1	FAS-TE inh 59 | FAS-TE inh conf 68
Cc1c(Cl)cccc1NC(=S)N1CCCN(Cc2ccc(F)cc2)C1	none
CN(C)CCNC(=O)c1cc2ccccc2oc1=O	none
COc1ccc(CCN2C(=O)c3ccccc3C2c2nnnn2Cc2ccccc2)cc1OC (stereo not drawn)	none (no result: CRFR2-BP antag)
CC(C)c1cc(Cn2c3ccccc3c(=O)n2C(C)Cn2cc(C3=CCCCC3)nn2)on1 (stereo not drawn)	none (no result: FAS-TE inh, CRFR2-BP antag, NadD block)
CCN1CCCC1CNC(=O)c1[nH]c2ccc(OC)cc2c1C (stereo not drawn)	none
CCCC1NC(=O)c2cc3ccccc3cc2-n2c1nc1cc(Cl)ccc1c2=O (stereo not drawn)	FAS-TE inh 73.2 | FAS-TE inh conf inactive
O=C(NCc1ccc(F)cc1)C(c1ccccc1)c1ccccc1	none
Cc1ccc(S(=O)(=O)N2CCC(C(=O)N/N=C/c3ccncc3)CC2)cc1	none
CC(CNC(=O)CN1C(=O)NC2(CCOc3ccccc32)C1=O)c1ccccc1 (stereo not drawn)	none
C[C@@]12C(=O)Nc3cc(F)c(F)cc3C(=O)N1[C@H]1c3ccccc3OC[C@@H]1[C@@H]2c1ccccc1	FAS-TE inh 75.9 | FAS-TE inh conf 44.1
CCOc1ccc(CCNC(=O)c2nccnc2C(=O)O)cc1OCC	none
O=C(NC(=S)Nc1cccc(C(F)(F)F)c1)c1ccc2nonc2c1	FAS-TE inh 51 | FAS-TE inh conf inactive
FC(F)(F)c1ccc(C2[C@H]3CN(Cc4cccnc4)[C@H](c4ccccc4)C34CC2(c2ccccc2)C4)cc1 (stereo partly drawn)	none
O=[N+]([O-])c1ccc(N2CCN(S(=O)(=O)c3ccc4ccccc4c3)CC2)cc1NCC1CCCO1 (stereo not drawn)	FAS-TE inh 51.0 | FAS-TE inh conf inactive
CCc1nc2ccc(C(=O)NCc3cccs3)cn2c1N(C)Cc1nccs1	none (no result: CRFR2-BP antag)
O=C(N/N=C/c1coc2ccc(Cl)cc2c1=O)c1ccc(O)cc1	FAS-TE inh 65.4 | FAS-TE inh conf 36.8
